# CYP2C19 inh – blocks human cytochrome P450 2C19; P33261; CYP2C19 Supersomes, luciferin-H EGE luminescence, 30 min; inhibition, % at 5 µM; 21% of 96,000 active;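 active means CYP2C19 inhibition above a set limit at 5 µM in the primary screen, cut at about 50% in these data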;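 further: plate controls were negative control wells for no effect and 2.5 mM tranylcypromine positive control for full effect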
# Target sequence (P33261 whole entry, looked up): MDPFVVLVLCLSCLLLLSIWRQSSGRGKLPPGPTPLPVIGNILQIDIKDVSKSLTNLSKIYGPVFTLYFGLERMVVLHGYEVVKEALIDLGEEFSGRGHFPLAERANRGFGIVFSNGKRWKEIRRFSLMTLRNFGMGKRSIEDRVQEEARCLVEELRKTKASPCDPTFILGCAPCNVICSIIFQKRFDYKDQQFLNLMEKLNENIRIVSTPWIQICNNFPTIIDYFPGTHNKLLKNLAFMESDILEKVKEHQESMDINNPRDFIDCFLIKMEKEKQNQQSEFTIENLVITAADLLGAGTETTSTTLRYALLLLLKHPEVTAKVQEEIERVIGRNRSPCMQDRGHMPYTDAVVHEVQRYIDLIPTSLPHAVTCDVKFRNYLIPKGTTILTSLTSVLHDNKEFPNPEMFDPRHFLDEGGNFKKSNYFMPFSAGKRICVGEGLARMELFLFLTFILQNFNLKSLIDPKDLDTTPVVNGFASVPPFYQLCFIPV
# PTK2B oligo ant – antagonists of human Pyk2 oligomerization | z-score (the deposit names both 25 µM and 10 µM) | Q14289 | 0.83% of 99,000 active | Q293 cells, Pyk2 FERM NanoBiT luminescence; hits give low values;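 active means Z-score of -3 or lower, scaled per plate to the spread of control and sample wells; inactive means z-score above -3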;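 further: negative z-score means lost luminescence so less FERM oligomerization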
# CYP2C9 activ – increases human cytochrome P450 2C9 activity. AID 1024. P11712. 1.4% of 96,000 active. activation factor at 5 µM. recombinant CYP2C9, luciferin-H conversion, luminescence; hits give high values; factor 1 = untreated enzyme, 0 = blocked;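 active means activation factor of 2 or more for CYP2C9 at a 5 µM dose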;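 further: 0 = sulfaphenazole-blocked wells and 1 = vehicle-only wells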
# CYP2C9 inh – human CYP2C9 inhibition; P11712; CYP2C9 Supersomes, luciferin-H conversion, luminescence; inhibition, % at 5 µM; 20% of 96,000 active; AID 777;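 active means blocking of liver enzyme CYP2C9 beyond about 50% at 5 µM, limit read from the data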
# CYP2C19 activ – cytochrome P450 2C19 (human) activation. P33261. recombinant CYP2C19, luciferin-H EGE luminescence; hits give high values; 0 = fully inhibited enzyme, 1 = untreated enzyme. activation factor at 5 µM. 96,000 tested, under 10 active. AID 1025;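 active means activation factor of at least 2 at 5 µM in the primary screen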;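 further: 0 = wells with 2.5 mM tranylcypromine and 1 = vehicle-only wells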
# * = called active by the depositor; x = no result given. A selection: hits, their analogues and other compounds. The true share with any hit is near 28%.
SMILES,CYP2C19 inh,PTK2B oligo ant,CYP2C9 activ,CYP2C9 inh,CYP2C19 activ
Cc1ccc(N(C(C)C(=O)Nc2ccc(S(=O)(=O)N3CCOCC3)cc2)S(C)(=O)=O)cc1 (stereo not drawn),8,-0.23,0.7,27,0.9
O=C(CSc1ncn[nH]1)NCCCc1ccccc1,57*,1.2,1,5,0.4
COCCn1c(SCC(=O)Nc2cccc(S(N)(=O)=O)c2)nc2ccccc21,31,0.28,0.8,18,0.7
Cc1ccc(NC(=O)c2cc(NC(=O)C3CC=CCC3C(=O)O)ccc2N2CCOCC2)cc1Cl (stereo not drawn),9,0.06,0.4,61*,0.9
O=C(CSc1ncc(-c2ccc(F)cc2)n1Cc1ccco1)Nc1ccc2c(c1)OCO2,19,0.17,0.3,73*,0.8
CCOc1cc2c(C#N)c(N3CCCCC3)nc(N)c2c(N)n1,62*,0.57,0.1,90*,0.4
CCOC(=O)N1CCN(S(=O)(=O)c2ccc3c(c2)SC(C)C(=O)N3)CC1 (stereo not drawn),x,-0.05,x,x,x
CCCCCCC1CCC(c2nc(-c3ccncc3)no2)CC1 (stereo not drawn),89*,-0.1,0.4,63*,0.1
CCC(=O)N1CCN(c2nc(-c3ccccc3)c3c(c2C#N)CCCC3)CC1,83*,-1.4,0.3,69*,0.2
Cc1ccc(NCc2nnc(SC(C)C(=O)N/N=C/c3ccc(C)o3)n2-c2ccccc2)cc1 (stereo not drawn),29,1.2,0.9,9,0.7
O=C1CCC(/C=C/c2ccccc2)=NN1Cc1ccccc1Cl,34,0.17,0.5,49,0.7
CC(C)C1(C)C(=O)N=C2c3ccccc3C(=O)N21 (stereo not drawn),33,0.42,1,2,0.7
CCOC(=O)c1cccc(NC(=O)C2CCN(S(=O)(=O)c3cnc[nH]3)CC2)c1,99*,x,0,100*,0
CCOc1ccccc1N1CCN(C(=O)c2cc(C)oc2C)CC1,68*,-0.32,0.7,27,0.3
C/C(N)=C(/C#N)C(=O)CSc1nnc(-c2ccc3c(c2)OCO3)o1,21,0.02,1.1,-10,0.8
N#CC1=C(O)C(c2ccccc2)n2c1nc(=O)c1ccccc12 (stereo not drawn),12,0.32,0.6,42,0.9
O=Cc1nc(-c2ccccc2Cl)n2ccccc12,35,0.23,2.2*,-120,0.7
O=S(=O)(c1ccc2nc(COc3ccccc3)[nH]c2c1)N1CCOCC1,-19,0.94,1.1,-8,1.2
O=C(CSc1nc2ccccc2o1)Nc1ccc(N2CCOCC2)c(Cl)c1,73*,0.31,0.1,89*,0.3
OCCN=C(c1ccccc1)C12CN3CN(CN(C3)C1)C2,-6,0.31,1,-4,1.1
COc1ccc(NC(=O)C2CCN(c3nnnn3-c3ccccc3)CC2)cc1,8,0.28,0.8,20,0.9
COc1cc(C(=O)NCC2CCCO2)cc(OC)c1OC (stereo not drawn),x,0.63,x,x,x
O=C(CN1CCN(Cc2ccc(F)cc2Cl)C1=O)NCCc1ccccc1,54*,x,0.4,58*,0.5
CCOC(=O)/C(C#N)=C/c1ccc(OCC(=O)Nc2cc(C)ccc2C)c(OC)c1,29,0.15,0.7,28,0.7
COc1ccc(OC)c(-c2cc(C(=O)NCc3ccco3)no2)c1,9,-0.35,2.9*,-191,0.9
SMILES,CYP2C19 inh,PTK2B oligo ant,CYP2C9 activ,CYP2C9 inh,CYP2C19 activ
O=C(Nc1ccc(NC(=S)NC(=O)c2ccccc2Cl)cc1)c1cccc(Cl)c1,x,-0.82,x,x,x
NS(=O)(=O)c1ccc(NC(=S)N2CCN(c3ccc(Cl)c(Cl)c3)CC2)cc1,x,-0.19,x,x,x
OCCN1CCN(c2ncnc3ccc(Br)cc23)CC1,-9,x,1,-1,1.1
CCCCC(=O)Nc1ncc(Br)s1,76*,-1.1,0.6,37,0.2
O=C(NCc1ccccc1)NC(=O)c1ccccc1,37,0.67,1,5,0.6
O=C(Nc1cccc(-c2cn3ccccc3n2)c1)c1cc2ccccc2oc1=O,39,-0.3,0.6,42,0.6
O=C(NNC(=O)c1cc(-c2ccc(Cl)cc2Cl)nc2ccccc12)Nc1ccccc1,-8,-3.5*,0.8,17,1.1
CCc1cccc(NC(=O)Cn2cccc2)c1,30,-0.79,2*,-98,0.7
CC1(C)CC(=O)C(C=Nc2ccc3cn[nH]c3c2)=C(O)C1,54*,0.56,0.8,17,0.5
CCC(=O)N1CCN(c2ccc(NC(=O)c3ccco3)cc2)CC1,-2,-0.15,1.2,-16,1
Cc1ccc(C2CC(C(F)F)n3ncc(C(=O)Nc4cnn(Cc5ccccc5C)c4)c3N2)cc1 (stereo not drawn),8,-0.65,0.4,62*,0.9
Cc1ccc2c(c1)c1c(n2CC(O)CNC(C)(C)C)CCCC1 (stereo not drawn),28,x,1,-1,0.7
Clc1cc(Cl)cc(Nc2ncn[nH]2)c1,50*,-0.41,1,4,0.5
N#Cc1cn(Cc2ccccc2)c2ccccc12,91*,-1.4,0.2,84*,0.1
COc1ccc(CCNC2CC(=O)N(CCc3ccccc3)C2=O)cc1OC (stereo not drawn),60*,0.75,0.8,16,0.4
N#C/C(=C(/O)COC(=O)c1ccc2c(c1)OCCO2)c1nc2ccccc2[nH]1,60*,-0.5,0.2,76*,0.4
CCn1nnnc1SCC(=O)c1ccc2c(c1)OCCO2,34,0.36,0.8,20,0.7
CC1CC(C)CN(C(=O)c2ccc3c(c2NCCO)C(=O)c2ccccc2C3=O)C1 (stereo not drawn),94*,-2.9,0.1,95*,0.1
C=CCSC1=NC(N)=C(C#N)C2(CCCCC2)C1C(N)=O (stereo not drawn),89*,0.14,0.7,32,0.1
COc1ccc(S(=O)(=O)Nc2ccc3c(c2)OCO3)cc1OC,100*,-1.1,0.5,47,0
COc1ccc(N(C(=O)C(C)C)S(=O)(=O)c2ccc3c(c2)n(C)c(=O)n3C)cc1,14,-0.06,0.3,65*,0.9
CCOC(=O)C1C(=O)NC(SCC(=O)Nc2nccs2)=C(C#N)C1c1ccccc1OCC (stereo not drawn),x,-2,x,x,x
O=C(CSc1nnc(-c2ccccc2)n1Cc1ccco1)NCc1ccc2c(c1)OCO2,7,-0.97,0.3,67*,0.9
CCOc1ccc(S(=O)(=O)NCc2csc(C)n2)cc1,43,0.29,1,-5,0.6
COc1cc(CN/C(C)=C(\C#N)C(N)=O)cc(OC)c1OC,67*,-0.38,0.5,51*,0.3
SMILES,CYP2C19 inh,PTK2B oligo ant,CYP2C9 activ,CYP2C9 inh,CYP2C19 activ
CCCCc1c(O)nc(SCC(=O)N2CCOCC2)n(-c2ccccc2C)c1=O,-9,-1.4,1.1,-13,1.1
COc1ccc2cc3cc(C(=O)Nc4ccc5c(c4)OCCO5)oc3nc2c1,46,0.1,0.7,34,0.5
COc1ccc(C)cc1NC(=O)CSc1nnc(-c2ccco2)n1Cc1ccco1,27,0.86,0.8,20,0.7
COc1ccc(OC)c(-c2cc(C(=O)N3CCN(c4ccccc4)CC3)no2)c1,76*,x,0.8,24,0.2
Cc1nn(Cc2ccccc2Cl)c(C)c1NC(=O)c1noc2c1CCCCC2,-2,-0.68,0.5,54*,1
CCc1ccc(NC(=O)C2CC(=O)N(C(C)C)C2)cc1 (stereo not drawn),-14,1,1.2,-20,1.1

# Screens deposited in PubChem BioAssay by Sanford-Burnham Center for Chemical Genomics.
